# Source: PubChem
# Rows were chosen to be rich in hits. Some 6.5% of all compounds tested hit in one or more screens of this group.
# NADH enzymes – inhibitors of PK/LDH coupling enzymes, profiling panel, artefact control, biochemical, MLSMR library; coupled PK/LDH NADH assays, four targets; IC50, µM (doses to about 10 µM), inactives show top-dose inhibition; hit rate 0.02% among 65,000;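 active = single-dose screening hits from any of four coupled enzyme assays that gave an IC50 when retested across doses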;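 also: the DPM-DC format reads NADH fluorescence rather than 340 nm absorbance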
# Abs 340nm – compound light absorbance at 340 nm, profiling panel, artefact control, biochemical, MLSMR library, data from PS, PMK, MK assays; fold change at 10 µM; compound absorbance at 340 nm, fold over control; AID 708, 2007; 65,000 tested, under 10 active;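 active = at 10 µM dose, initial 340 nm absorbance at least 2 fold that of control wells; inactive = change under 2 fold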;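 also: initial absorbance extrapolated from kinetic A340 decline of NADH oxidation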
# Spn PMK inh – S. pneumoniae PMK inhibitors, primary screen, biochemical, mevalonate pathway, pilot trial included; hit rate 0.49% among 65,000; purified PMK, PK/LDH-coupled NADH absorbance 340 nm; AID 539, 2006; inhibition, % at 10 µM; phosphomevalonate kinase (Streptococcus pneumoniae D39);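 active = top-ranked compounds by inhibition in the single 10 µM screen, taking a fixed number of the strongest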;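 also: 0% = full reaction with DMSO carrier and 100% = background rate without enzyme reaction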
# DPM-DC inhibit – S. pneumoniae DPM-DC inhibitors, primary screen, biochemical, PK/LDH-coupled NADH fluorescence; calls only at 10 µM; diphosphomevalonate decarboxylase (Streptococcus pneumoniae D39); AID 556, 2006; hit rate 0.49% among 65,000; purified DPM-DC;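 active = the 320 compounds with the highest percent inhibition in the single-dose primary screen, excluding strongly autofluorescent ones, cut at about 32% in these data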;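 also: kinetic rate of NADH fluorescence loss reporting ADP formed by the decarboxylase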
# Spn MK inh – S. pneumoniae MK inhibitors, primary screen, biochemical, PK/LDH-coupled NADH absorbance; purified MK, PK/LDH-coupled NADH absorbance 340 nm; AID 555, 2006; mevalonate kinase [Streptococcus pneumoniae D39]; hit rate 0.48% among 65,000; inhibition, % at 10 µM;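 active = ranked among the strongest by inhibition in the single 10 µM screen, a fixed top-ranked set picked for dose follow-up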
# Fluor 339 460 – intrinsic fluorescence of library compounds, ex339/em460 – biochemical, MLSMR library, data from DPM-DC assay, artefact control, profiling panel. compound autofluorescence, ex339/em460 nm, NADH buffer; active compounds read high; 1 = no-compound wells, NADH background. fluorescence fold increase at 10 µM. hit rate 5.5% among 65,000;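 active = at 10 µM, mean starting fluorescence two-fold or more over control wells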;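 also: signal is the first read of a kinetic run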
# An asterisk follows results filed as active; i = inactive; · = no result shown; + = active, no number; [ ] = dose if it differs, or a comment.
SMILES,NADH enzymes,Abs 340nm,Spn PMK inh,DPM-DC inhibit,Spn MK inh,Fluor 339 460
Cc1cccc(NC(=O)c2ccc(S(=O)(=O)N3CCCCC3)cc2)n1,3%,1,10,i,0,1.1
COc1ccccc1NS(=O)(=O)c1cc(Cl)ccc1OC,1%,1,0,i,3,1.1
Cc1ccccc1NC(=O)c1nc[nH]c1C(=O)NCc1ccccc1,4%,1,4,i,6,1.1
CCOC(=O)C1=C(C)NC(=O)NC1/C(C)=C/c1ccccc1 (centres undefined),14%,1,38*,i,0,1.1
CCCC(C(=O)NC1CCCC1)N(CCCN1CCOCC1)C(=O)c1snc(C(N)=O)c1N (centres undefined),10%,1,11,i,0,2.2*
CC1(C)C2CCC13CS(=O)(=O)N[C@@H]3C2 (some centres undefined),3%,1,0,i,10,1.1
COC(=O)c1ccccc1NC(=O)CSc1nnc(-c2cccc(NC(C)=O)c2)n1C,6%,1,12,i,6,1.1
c1ccc(-c2nnc(Cn3c4ccccc4c4nc5ccccc5nc43)o2)cc1,9%,1.1,8,·,9,3.6*
CCCCNC(=O)c1cc2c(-c3ccc(Cl)cc3)nn(C)c2s1,1%,1.1,0,i,3,1.5
COc1ccccc1-c1c(C)oc2cc(OC(=O)c3ccco3)ccc2c1=O,14%,1.1,1,i,15,2.1*
CCCC(=O)Nc1ccccc1-c1nnc(SC)[nH]c1=O,4%,1.1,3,i,10,1.1
CCN(CC)CCCN1C(=O)C(O)=C(C(=O)c2cc3cccc(OC)c3o2)C1c1ccncc1 (centres undefined),2%,1.1,6,i,1,1.1
CCCCNC(=O)c1cn(C)c2ccc(S(=O)(=O)N3CCOCC3)cc2c1=O,5%,1.1,7,i,7,1.2
CCOC(=O)c1[nH]c2cc3c(cc2c1NC(=O)CN1CCC2(CC1)OCCO2)OCO3,1%,1.1,0,·,2,2.3*
COc1ccc(C2Nc3ccccc3C(=O)N2O)cc1OC (centres undefined),7%,1,18,i,0,1.2
CC(=O)N(CCc1ccccc1C)Cc1cc2cc3c(cc2[nH]c1=O)OCO3,4%,1.1,8,·,6,3*
C1CCC(c2nn3c(-c4n[nH]c5c4CCC5)nnc3s2)CC1,6%,1,13,i,6,1.1
CN(C)C=Nc1ccc2nn(-c3ccccc3)nc2c1,5%,1.2,0,·,10,2.2*
O=C(NCCCN1CCOCC1)c1cc2cc(Cl)cc(Cl)c2oc1=O,2%,1.1,2,i,0,1.2
COc1ccc(CNC(=O)c2cc3c(=O)n4ccccc4nc3n(Cc3cccnc3)c2=N)cc1,6%,1.1,0,i,5,1.9
CCOC(=O)c1ccc(Oc2c(C)oc3c(CN4CCN(C)CC4)c(O)ccc3c2=O)cc1,10%,1.1,12,·,7,3.9*
Cc1ccc2c(C)nc(NC3=NCN(C(C)C)CN3)nc2c1,2%,1,9,i,12,1.1
CCC(=O)N(Cc1ccc2c(c1)OCO2)Cc1cc2cc(OC)ccc2[nH]c1=O,15%,1,18,i,17,1.7
Cn1c(=O)c2c(-c3ccccc3)n(-c3ccccc3O)cc2n(C)c1=O,13%,1,16,i,1,2.2*
Cc1ccc(-n2c(CSc3nc(C)cc(C)n3)nnc2SCC(=O)NCc2ccco2)cc1,11%,0.96,26*,i,4,1.1
SMILES,NADH enzymes,Abs 340nm,Spn PMK inh,DPM-DC inhibit,Spn MK inh,Fluor 339 460
COC(=O)COc1cc(C)cc2oc(=O)c(CC(=O)OC)c(C)c12,6%,1.1,1,·,11,2.1*
O=C(O)c1c[nH]c2ccc(S(=O)(=O)N3CCN(c4ccc(F)cc4)CC3)cc2c1=O,2%,1,10,i,0,1.2
Cc1ccc2cc3cc(C(=O)NCCCN4CCc5ccccc5C4)oc3nc2c1,1%,1.1,2,·,0,5.1*
CCOc1ccc(NC(=O)c2oc3ccccc3c2NC(=O)C2CC2)cc1,5%,1.1,15,i,0,2.6*
COc1ccc(-c2nc(C#N)c(NCc3ccc(C)cc3)o2)cc1OC,1%,1.1,0,·,1,2.1*
N#Cc1nc(-c2ccc(OCc3ccc(Cl)cc3)cc2)oc1N1CCOCC1,7%,1.1,9,i,10,1.9
Cc1cccc2cc3c(NC(=O)CC(C)C)nn(C)c3nc12,11%,1,9,i,8,2.9*
CCOC(=O)c1[nH]c2cc(OC)c(OC)cc2c1NC(=O)c1ccc2c(c1)OCO2,6%,1.2,14,i,3,1.2
O=C(COC(=O)COc1ccc(Nc2ccccc2)cc1)NCc1ccco1,6%,0.98,12,i,7,1
CCN1CCCC1CN(Cc1cc2ccc(C)c(C)c2[nH]c1=O)C(=O)Nc1ccccc1OC (centres undefined),4%,1,12,i,1,1.2
CC(=O)c1ccc(S(=O)(=O)N(Cc2cc3cc4c(cc3[nH]c2=O)OCCO4)CC2CCCO2)cc1 (centres undefined),3%,1,5,i,·,1.2
O=C(O)CCc1nnc2n(Cc3ccc(F)cc3)c(=O)c3ccccc3n12,1%,1,3,i,0,1
CN(C)S(=O)(=O)c1cccc(C(=O)C2=C3SC=C(c4ccccc4)N3CC2)c1,37%,1.1,0,+,10,1.1
Cc1ccccc1-n1c(Cn2c(=O)sc3ccccc32)nnc1SCC(=O)NCC1CCCO1 (centres undefined),4%,1,5,i,5,1.1
O=C(CSc1nnc2sc3ccccc3n12)NCc1ccc2c(c1)OCO2,7%,1,16,i,4,1.1
COc1ccc(C(=O)c2oc3ccc(OC)cc3c2N)cc1,8%,1.1,1,i,7,1.8
Cc1nnc(SCC(=O)N2CC(=O)Nc3ccccc32)n1-c1ccccc1,6%,0.95,35*,i,11,1
CCOC(=O)N1CCN(C(=O)c2cnn3c(C)c(Cc4ccc(C)cc4)c(C)nc23)CC1,9%,1,15,·,3,4.1*
CC1(C)Cc2c(c(N3CCOCC3)nc3sc(-c4ccc(C(=O)O)o4)c(N)c23)CO1,8%,1.3,9,·,7,3.8*
CCc1c(C)nc2ncnn2c1N1CCC(C(=O)Nc2cccc(C(C)=O)c2)CC1,7%,1,19,i,3,1.1
CC1CCN(C(=O)CSc2nnc(CN3CCOCC3)n2-c2ccccc2)CC1,5%,1.1,0,i,16,1.1
